Laboratory results reported in PubChem BioAssay AID624346 (National Center for Advancing Translational Sciences (NCATS), 2012).
Records with an inconclusive call do not appear. Activity calls are given as the source filed them.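 The calls were made as follows: active = potency, the concentration giving half inhibition in the gel assay, of 75 µM or lower; inconclusive = potency above 75 µM yet under 100 µM; inactive = potency of 100 µM or weaker, or none.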

molecular target: Ubiquitin carboxyl-terminal hydrolase 1 (Homo sapiens) + WD repeat-containing protein 48 (Homo sapiens) (UniProt O94782+Q8TAF3); test: Inhibitors of USP1/UAF1: Hit Validation in USP1 Diubiquiting Gel Assay; conditions: USP1/UAF1 K63 diubiquitin cleavage, SDS-PAGE gel
Sequence (O94782 whole entry, looked up): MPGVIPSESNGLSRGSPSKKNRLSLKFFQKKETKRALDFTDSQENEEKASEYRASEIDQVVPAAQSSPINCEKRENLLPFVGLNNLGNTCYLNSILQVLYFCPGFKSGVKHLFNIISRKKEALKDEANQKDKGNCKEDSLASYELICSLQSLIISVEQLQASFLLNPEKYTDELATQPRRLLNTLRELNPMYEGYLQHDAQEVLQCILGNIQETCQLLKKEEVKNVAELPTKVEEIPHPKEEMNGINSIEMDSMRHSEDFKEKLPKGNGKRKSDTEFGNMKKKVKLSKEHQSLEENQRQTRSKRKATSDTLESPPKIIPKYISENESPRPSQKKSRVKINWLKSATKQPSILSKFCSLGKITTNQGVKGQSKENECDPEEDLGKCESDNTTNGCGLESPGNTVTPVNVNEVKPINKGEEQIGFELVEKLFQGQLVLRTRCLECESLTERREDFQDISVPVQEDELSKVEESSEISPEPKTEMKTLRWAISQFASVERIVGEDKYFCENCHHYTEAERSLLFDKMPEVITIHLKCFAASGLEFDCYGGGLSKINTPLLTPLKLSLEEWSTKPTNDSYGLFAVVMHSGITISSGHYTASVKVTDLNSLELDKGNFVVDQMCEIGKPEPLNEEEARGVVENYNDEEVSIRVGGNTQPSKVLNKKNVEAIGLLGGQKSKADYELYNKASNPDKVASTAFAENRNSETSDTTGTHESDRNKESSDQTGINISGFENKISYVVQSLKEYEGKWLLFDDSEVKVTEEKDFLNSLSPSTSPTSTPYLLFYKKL
Sequence (Q8TAF3 whole entry, looked up): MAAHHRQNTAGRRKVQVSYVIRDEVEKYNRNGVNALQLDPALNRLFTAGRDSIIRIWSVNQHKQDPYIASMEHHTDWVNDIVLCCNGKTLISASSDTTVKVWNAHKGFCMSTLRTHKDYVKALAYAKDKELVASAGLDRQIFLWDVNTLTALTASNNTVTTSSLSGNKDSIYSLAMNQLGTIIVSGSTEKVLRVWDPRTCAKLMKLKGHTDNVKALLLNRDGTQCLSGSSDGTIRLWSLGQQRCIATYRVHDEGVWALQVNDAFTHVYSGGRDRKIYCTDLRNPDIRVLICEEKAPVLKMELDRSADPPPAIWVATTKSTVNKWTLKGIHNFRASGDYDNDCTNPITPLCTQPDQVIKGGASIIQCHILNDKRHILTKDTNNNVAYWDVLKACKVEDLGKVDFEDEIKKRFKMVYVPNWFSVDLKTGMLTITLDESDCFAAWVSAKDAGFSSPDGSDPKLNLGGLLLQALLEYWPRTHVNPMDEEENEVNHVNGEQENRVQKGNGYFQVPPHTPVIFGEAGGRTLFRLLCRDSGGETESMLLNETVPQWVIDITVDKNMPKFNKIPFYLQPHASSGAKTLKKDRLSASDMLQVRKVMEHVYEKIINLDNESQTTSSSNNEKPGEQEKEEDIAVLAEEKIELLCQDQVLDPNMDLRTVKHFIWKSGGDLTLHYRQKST
Excerpt: Deubiquitinating enzymes (DUBs) are a class of enzymes that can cleave isopeptide bond formed between the C-terminal carboxylate of ubiquitin and a lysine side-chain amino group on the target protein. Among them, ubiquitin specific proteases (USPs) constitute the largest DUB family. Human USPs are emerging as promising targets for pharmacological intervention because of their connection to a number of human diseases, including prostate, colon and breast cancer (1, 2), pediatric acute lymphoblastic leukemia (3), and familial cylindromatosis (4). The advantage of inhibiting USPs lies in the potential specificity of therapeutic intervention that can lead to better efficacy and reduce nonspecific side effects. In a collaboration between the University of Delaware and the NIH Chemical Genomics Center, a high-throughput screen assay was developed to screen for USP1/UAF1 inhibitors. This miniaturized assay has a fluorescent read-out and is used to screen the NIH Molecular Libraries Small Molecule Repository (MLSMR) in order to identify a small molecule that inhibits USP1. Follow-up assays have also been developed to further test the hits from the primary screen. This assay validates the hits identified from the primary screen using a USP1 diubiquiting gel assay. NIH Chemical Genomics Center [NCGC] NIH Molecular Libraries Probe Centers Network [MLPCN] MLPCN Grant: DA030552 Assay Submitter (PI): Zhihao Zhuang, University of Delaware 1. Priolo, C., et al. (2006) The isopeptidase USP2a protects human prostate cancer from apoptosis. Cancer Res 66, 8625-8632 2. Popov, N., et al. (2007) The ubiquitin-specific protease USP28 is required for MYC stability. Nat Cell Biol 9, 765-774 3. De Pitta, C., et al. (2005) A leukemia-enriched cDNA microarray platform identifies new transcripts with relevance to the biology of pediatric acute lymphoblastic leukemia. Haematologica 90, 890-898 4. Kovalenko, A., et al. (2003) The tumour suppressor CYLD negatively regulates NF-kappaB signalling by deubiquitination. Nature 424, 801-805
The inhibition assay contains 100 nM for USP1/UAF1, 2 microM K63 linked diubiquitin, and inhibitors at varied concentrations (0.08 microM - 114 microM). The reaction was allowed for 1 hour at 37 degrees C, and quenched by the addition of Laemmli sample buffer. The reaction product was separated on a 20% denaturing SDS-PAGE gel and stained with Coomassie Blue. The intensity of the individual diubiquitin and monoubiquitin band was quantified using Quantity One 4.3.1 (Biorad, Hercules, CA). The percentage of the conversion was determined and used to calculate the reaction rate. The rate was plotted against inhibitor concentrations and fitted to determine the IC50 values using GraphPad Prism (GraphPad Software, Inc. La Jolla, CA).

Structure (SMILES)	Potency	outcome
COc1ccccc1-c1nc(NCc2cccs2)c2ccccc2n1	21.3 µM (active)	–
COc1ccccc1-c1nccc(NCc2cccc(C)c2)n1	18.8 µM (active)	–
c1ccc2c(Nc3ccncc3)nc(-c3ccc4c(c3)OCO4)nc2c1	28.6 µM (active)	–
FC(F)(F)c1ccccc1-c1nc(NCc2cccs2)c2ccccc2n1	3.3 µM (active)	–
COc1ccccc1-c1nc(NCc2ccccc2)c2ccccc2n1	6.4 µM (active)	–
Cc1ccccc1-c1nc(NCc2cccs2)c2ccccc2n1	6 µM (active)	–
COc1ccccc1-c1nccc(NCc2ccccc2)n1	16.9 µM (active)	–
Cc1cccc(CNc2cc(-c3ccccc3C)ncn2)c1	26.3 µM (active)	–
COc1ccccc1CNc1ccnc(-c2ccccc2C(F)(F)F)n1	4.2 µM (active)	–
COc1ccccc1-c1cc(NCc2ccccc2)ncn1	10.9 µM (active)	–
FC(F)(F)c1ccccc1-c1nccc(NCc2ccccc2)n1	9.6 µM (active)	–
COc1ccc(CNc2ccnc(-c3ccccc3C(F)(F)F)n2)c(OC)c1	4.5 µM (active)	–
FC(F)(F)c1ccccc1-c1nccc(NCc2cccs2)n1	–	inactive
Cc1noc(C)c1-c1nc(NCc2cccs2)c2ccccc2n1	5 µM (active)	–
Fc1ccc(Nc2nc(-c3cccnc3)nc3ccccc23)cc1	–	inactive
N#Cc1cccc(-c2ccc3ncnc(NCc4ccccc4)c3c2)c1	26.6 µM (active)	–
Cc1cccc(CNc2ccnc(-c3ccccc3Cl)n2)c1	–	inactive
Clc1ccccc1-c1nccc(NCc2ccccc2)n1	20 µM (active)	–
COc1ccccc1CNc1nc(-c2ccc(N(C)C)cc2)nc2ccccc12	10 µM (active)	–
Cc1cccc(CNc2ccnc(-c3ccccc3C(F)(F)F)n2)c1	3 µM (active)	–
COc1ccc(CNc2nc(-c3ccccc3OC)nc3ccccc23)c(OC)c1	14.5 µM (active)	–
COc1cccc(-c2nccc(NCc3cccc(C)c3)n2)c1	13 µM (active)	–
FC(F)(F)c1ccccc1-c1nc(NCc2cccnc2)c2ccccc2n1	–	inactive
Cc1ccccc1-c1nc(NCc2cccnc2)c2ccccc2n1	–	inactive
